L3MBTL1 inh: inhibitors of human L3MBTL1 | AlphaScreen L3MBTL1–H3K9me1 peptide binding | Q9Y468 | 0.66% of 230,000 active | Potency, µM (titrated, usually from 57.1 µM), for the others: top-dose activity, negative = inhibition, hits mostly inhibitors; note: nearly all actives have a fitted effect of over 60% in size
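AlphaScreen proximity signal between nickel-chelate acceptor and streptavidin donor beads (final 10 ug/mL) reports binding of 50 nM L3MBTL1 to 75 nM biotin-H3 K9me1 peptide; complex incubated with compounds 30 min at room temperature; cefsulodin titration as control.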
BLM inh: inhibitors of human Bloom syndrome helicase BLM. P54132. recombinant BLM DNA unwinding, fluorescence dequenching. Potency, µM (series often up to 56.1 µM), inactives show at the top dose activity change, negative = inhibition, usual class: inhibitors. 0.2% of 350,000 active;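 note: plate controls were vehicle for no effect and no enzyme for full effect; nearly all actives have a fitted effect of over 35% in size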
RECQ1 inh: blocks DNA unwinding by human RECQ1; P46063; RECQ1 DNA unwinding, red fluorescence kinetic read; Potency, µM (highest dose often 57.3 µM), for the others: top-dose activity, negative = inhibition, actives largely listed as inhibitors; 0.54% of 240,000 active; AID 2549;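 note: plate controls were vehicle for no effect and no enzyme for full effect; nearly all actives have a fitted effect of over 30% in size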
Target sequence (P46063 whole entry, looked up): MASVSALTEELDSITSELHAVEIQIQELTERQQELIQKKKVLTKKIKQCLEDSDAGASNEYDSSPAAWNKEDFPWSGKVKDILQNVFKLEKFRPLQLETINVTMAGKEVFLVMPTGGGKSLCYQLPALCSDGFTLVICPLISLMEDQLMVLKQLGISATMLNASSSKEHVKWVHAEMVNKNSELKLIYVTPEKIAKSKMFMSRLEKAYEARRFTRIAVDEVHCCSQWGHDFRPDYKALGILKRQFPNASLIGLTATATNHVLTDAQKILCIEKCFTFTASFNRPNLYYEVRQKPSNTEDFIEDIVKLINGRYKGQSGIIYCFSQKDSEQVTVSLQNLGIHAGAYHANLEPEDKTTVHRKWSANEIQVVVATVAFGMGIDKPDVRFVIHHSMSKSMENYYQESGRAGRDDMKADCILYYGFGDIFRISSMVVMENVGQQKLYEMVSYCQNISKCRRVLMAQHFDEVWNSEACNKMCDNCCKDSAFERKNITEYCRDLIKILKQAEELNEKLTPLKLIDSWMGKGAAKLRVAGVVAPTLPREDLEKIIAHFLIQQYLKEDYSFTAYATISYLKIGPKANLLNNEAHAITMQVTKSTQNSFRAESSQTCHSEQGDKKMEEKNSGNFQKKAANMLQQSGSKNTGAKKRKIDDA
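RECQ1T1 50 nM; forked duplex (20 bp + 30-nt ss tails) 200 nM, ATP 2 mM final; pH 8.0, 2 mM MgCl2, 2.5 ug/ml poly(dI-dC); 15 min compound preincubation; discontinuous kinetic read over 2 h at RT.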
JMJD2E inh: JMJD2E (human) inhibition | 1.6% of 230,000 active | Potency, µM (highest dose often 57.1 µM), for the others: at the top dose activity change, negative = inhibition, hits mostly inhibitors | JMJD2E catalytic domain, FDH-coupled NADH fluorescence (FDH is formaldehyde dehydrogenase) | B2RXH2; active = well fitted inhibition curve with a large enough effect, not every such curve was filed as active; inconclusive = small, poorly fitted or top-dose-only effect, or another doubt; inactive = no such curve, though single readings can be large or run the other way;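 note: 0% = wells with enzyme and -100% = buffer wells without enzyme; nearly all actives have a fitted effect of over 50% in size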
GCN5L2 inh: inhibitors of human GCN5L2 histone acetyltransferase. Q92830. Potency, µM (series often up to 58.9 µM), for inactives: top-dose activity change, negative = inhibition, hits mostly inhibitors. 0.21% of 390,000 active. GCN5L2 HAT assay, ThioGlo1 CoA-SH fluorescence
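ThioGlo1-coupled HAT assay: 20nM GCN5L2, 70uM acetyl-CoA, 75uM H3(1-25) peptide, pH 7.5. Fluorescence read at 340/540nm at start and after 20 min at room temperature.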
APEX1 inh: APE1 (human) endonuclease inhibition; P27695; recombinant APE1, TAMRA/BHQ-2 abasic DNA cleavage fluorescence; Potency, µM (highest dose often 65.8 µM), for inactives: at the highest dose activity change, negative = inhibition, actives largely listed as inhibitors; 0.35% of 350,000 active;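 note: plate controls were vehicle for no effect and reference inhibitor for full effect; nearly all actives have a fitted effect of over 55% in size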
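Quantitative HTS: incision of a TAMRA/BHQ-2 double-stranded substrate bearing a tetrahydrofuran abasic site by 0.75 nM APE1 raises fluorescence. Substrate 50 nM final, added after 15 min compound preincubation at room temperature; progress as third-minus-first kinetic read difference.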
* = called active by the depositor; i = inactive; ? = inconclusive; . = no result given; ! = a repeat was not active; [ ] = remark or other dose. Only a selection was taken, and hits are over-represented in it overall. Unless noted, calls come from the whole dose curve; as a rule, active = well fitted curve in the direction sought with a large enough effect; inconclusive = small, poorly fitted or top-dose-only effect, or another doubt; inactive = no such curve, though single readings can be large; an effect the other way counts as inactive or inconclusive. Unless noted, % is set by controls: 0 for no effect and ±100 for the full control effect; potency is the fitted concentration of half-maximal effect.

SMILES	L3MBTL1 inh	BLM inh	RECQ1 inh	JMJD2E inh	GCN5L2 inh	APEX1 inh
Oc1cc(NCCc2cccnc2)cc2cccnc12	28µM*	.	.	.	-10%	30%
CCOC(=O)c1c(-c2ccc(Cl)cc2)csc1NC(=O)CNCc1ccco1	.	-12%	-12%	25µM*	-3%	?
COc1ccc(C(=O)n2cnc(N)n2)cc1	-1%	-1%	-12%	-2%	2.2µM*	-2%
N#C/C(=C/c1ccc(N2CCCCC2)o1)C(=O)Nc1ccc(Cl)cc1	4%	-6%	-1%	2%	-22%	10%
Oc1ccccc1N=N/C(=N/Nc1ccccc1O)c1ccccc1	-9%	.	.	.	0%	1%
COC(=O)NC(/C(C(=O)OC)=C(\C)NCc1ccccc1)c1cccc(F)c1 (centres undefined)	.	0%[12.4 µM]	1%[11.5 µM]	.	.	?
O=C1OC2(c3cc(I)c(O)c(I)c3Oc3c2cc(I)c(O)c3I)c2c(Cl)c(Cl)c(Cl)c(Cl)c21	.	13µM*	10µM*	.	3.2µM*	13µM*
CN(C)CCCNC(=O)c1ccc(-c2cc(O)c3ncccc3c2)cc1	20µM*	.	.	.	-4%	-27%
C/C(=N\N1C(=O)c2ccccc2NC1c1ccco1)c1ccccc1O (centres undefined)	2%[11.4 µM]	-8%	-6%	22µM*	-7%	0%
COc1ccc(C(=O)NCCS(=O)(=O)NC(C)c2ccccc2)cc1 (centres undefined)	-3%	.	.	.	-6%	31%
COc1cccc(C2CC(=O)N3CN(c4cccc(Cl)c4C)CSC3=C2C#N)c1OC (centres undefined)	.	-4%	-3%	?	22µM*	-2%
Cc1ccc(O)c2ncccc12	.	8%	.	.	3%	.
Cc1ccnc2ccc(P(=O)(c3ccccc3)c3ccccc3)cc12	6%	-2%	i	2%	-7%	-7%
CCN(C(=O)CCS(=O)(=O)c1cc(Br)cc2c1N(C(=O)C1CC1)CC2)c1cccc(C)c1	.	1%	.	.	-3%	.
CCOc1ccccc1-c1c2cc(O)c(=O)cc-2oc2cc(O)c(O)cc12	1.3µM*	10µM*	-5%	-9%	1%	-2%
N#CC(c1ccccc1O)N1N=C(c2ccccc2)CC1c1ccccc1 (centres undefined)	36%	-16%	-4%	32µM*	-5%	-2%
Oc1ccc(C2CNCc3sccc32)cc1O (centres undefined)	-2%	.	0%	25µM*	-4%	-4%
Cc1cc(C(=O)COc2ccccc2C(N)=O)c(C)n1C	25%	5%	6%	-9%	-1%	1%
O=C(Nc1ccc(F)cc1F)c1ccccc1NC(=O)C1CC=CCC1C(=O)O (centres undefined)	.	0%	.	.	-3%	43%
COc1cc2cc(Oc3ccc4ccc(=O)oc4c3)c(=O)oc2cc1OC1OC(COC(=O)CC(C)(O)CC(=O)O)C(O)C(O)C1O (centres undefined)	-7%	-9%	-3%	?	-7%	-3%
CCCCN(C(=O)c1cc(S(=O)(=O)N2CCCCCC2)ccc1OC)c1c(N)n(CCC)c(=O)[nH]c1=O	8%	.	.	.	-2%	14%
N#C/C(=C\c1ccc(O)c(O)c1)C(=O)NCCc1ccccc1	-8%	.	?	14µM*	-19%	7%
CCCCCCCCCCCCCCCCCCOCC(COP(=O)([O-])OCC[N+](C)(C)C)OC (centres undefined)	.	.	.	.	.	-2%
COc1ccc(CCn2c(=O)[nH]c3cc(C(=O)N4CCN(c5ccccc5)CC4)ccc3c2=O)cc1OC	.	-2%	-1%	-5%	5%	0%
COc1ccc2nc(NNC(=O)c3cc(=O)c4ccccc4o3)sc2c1	-4%	-10%	-9%	32µM*	-23%	-6%
Clc1cc2cccnc2c2ncccc12	10µM*	.	.	.	2%	-18%

Bioassay records (PubChem BioAssay)
